Source: PubChem (several laboratories)
Most compounds without a hit are left out; they make up all but 4% or so of the library.
Mtb UGM inh: M. tuberculosis UGM enzyme inhibitors, primary screen, biochemical, fluorescence polarization, single point; UDP-galactopyranose mutase (Mycobacterium tuberculosis (strain ATCC 25618 / H37Rv)), …; inhibition, % at 10 µM; purified UGM, fluorescence polarization probe displacement; 320,000 compounds, 0.06% hits; AID 504406, 2011; in the data active means inhibition above about 10%, passing the limit was not always enough
Mtb bLac sens: beta-lactam sensitization of Mtb H37Rv, H37Rv | M. tuberculosis H37Rv growth with meropenem, percent inhibition | inhibition, % at 25 µM | 330,000 compounds, 0.27% hits; call rule not given here;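 further: growth measured after seven days incubation then overnight dye step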
GDH-TPI counter-1: GDH-TPI coupling enzyme inhibitors, primary screen, artefact control for M. tuberculosis FBA inhibitor project, biochemical, absorbance, full deck; GDH-TPI coupled enzyme counterscreen, NADH absorbance; inhibition, % at 4.8 µM; 360,000 compounds, 1.2% hits; AID 588335, 2011; in the data active means inhibition above about 30%
RecA intein inh: Mtb RecA intein splicing inhibitors, primary screen, biochemical, fluorescence, HTS; cell-free RecA intein splicing; inhibition, % (test concentration not listed); 290,000 compounds, 0.75% hits; in the data active means inhibition above about 30%
Rv3671c inh: Rv3671c serine protease inhibitors, primary screen, biochemical, fluorescence polarization, M. tuberculosis H37Rv. 320,000 compounds, 0.048% hits. inhibition, % at 5.96 µM. P9WHR9; in the data active means inhibition above about 38%;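 further: extracellular domain of Rv3671c used as enzyme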
Mtb FBA inh: Mtb FBA enzyme inhibitors, primary screen, biochemical, fluorescence, strain H37Rv | Fructose-bisphosphate aldolase (Mycobacterium tuberculosis (strain ATCC 25618 / H37Rv)), … | purified M. tuberculosis FBA, fluorescence read-out | inhibition, % at 1 µM | 360,000 compounds, 2.3% hits | AID 588726, 2011
Target sequence (P9WQA3 whole entry, looked up): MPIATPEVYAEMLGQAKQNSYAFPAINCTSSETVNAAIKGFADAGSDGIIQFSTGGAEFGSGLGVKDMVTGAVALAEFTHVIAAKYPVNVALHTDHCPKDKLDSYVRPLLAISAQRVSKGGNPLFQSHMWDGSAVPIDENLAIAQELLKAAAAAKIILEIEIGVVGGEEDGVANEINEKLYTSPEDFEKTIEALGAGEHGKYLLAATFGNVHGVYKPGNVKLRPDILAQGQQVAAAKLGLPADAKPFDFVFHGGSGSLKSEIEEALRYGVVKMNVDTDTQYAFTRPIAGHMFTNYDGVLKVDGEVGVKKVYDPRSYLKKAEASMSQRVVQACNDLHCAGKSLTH
Mtb FBA confirm: M. tuberculosis aldolase blockers, biochemical, fluorescence, strain H37Rv, confirmation | AID 651616, 2012 | inhibition, % at 1 µM | shares compounds with Mtb FBA inh | 5,600 compounds, 78% hits | purified M. tuberculosis FBA, fluorescence read-out
GDH-TPI counter-2: GDH-TPI coupling enzyme inhibitors, artefact control for M. tuberculosis FBA inhibitor project, biochemical, fluorescence, high throughput. 5,600 compounds, 81% hits. GDH-TPI coupled enzyme counterscreen. inhibition, % at 1 µM. shares compounds with Mtb FBA inh. AID 652141, 2013; in the data active means inhibition above about 10%
Numbers stand for hits; - = inactive; . = no result given; + = active, no number. Unless noted, no stated cut-off is given here; in the data, active means inhibition above about 27%; inactive means the rest.

SMILES | Mtb UGM inh | Mtb bLac sens | GDH-TPI counter-1 | RecA intein inh | Rv3671c inh | Mtb FBA inh | Mtb FBA confirm | GDH-TPI counter-2
O=C(Nc1ccc(S(=O)(=O)Nc2ncccn2)cc1)c1ccccc1NS(=O)(=O)c1ccc(F)cc1 | - | - | - | - | - | 73 | - | -
Cc1cc(=O)oc2cc(OCc3ccc(C(=O)N4CCN(c5ccccc5)CC4)cc3)ccc12 | - | - | - | - | - | 44 | 121 | 89
Cc1cc(S(=O)(=O)c2ccc(Cl)cc2)nc(S(=O)(=O)c2ccc(Cl)cc2)c1C#N | . | . | - | . | . | - | . | .
COc1ccc(N2CCN(C(c3cccs3)C(C)NC(=O)C(=O)N3CCCC3)CC2)cc1 (centres undefined) | - | - | - | - | - | - | . | .
COc1ccc(CCNC(=O)CS(=O)(=O)c2cn(CC(=O)N3CCOCC3)c3ccccc23)cc1OC | - | - | - | - | - | - | . | .
Cc1cccc(C(C)C)c1NC(=O)Cc1ccc(S(=O)(=O)N2CCOCC2)s1 | - | - | - | - | - | - | . | .
CCC1=[N+](CC(=O)c2ccc(C)cc2)CCn2c(C)ccc21 | - | - | - | - | - | - | . | .
CCOC(=O)c1ccc(NS(=O)(=O)c2c(N)[nH]c(=O)[nH]c2=O)cc1 | - | - | - | - | - | - | . | .
O=C(NCC1CCCO1)c1ccccc1-c1nc(-c2ccccc2)no1 (centres undefined) | - | - | - | - | - | - | . | .
O=C(NCc1nnc(SCC(=O)N2CCCCC2)o1)c1c(F)cccc1Cl | - | - | - | - | - | - | . | .
Cc1cc2nc(-c3ccc(SCC(=O)N4CCN(C(=O)c5ccco5)CC4)nc3)[nH]c2cc1C | - | - | 48 | - | - | 35 | 44 | 27
CCC1(CC)Cc2ccccc2-c2nc(NCCCO)[nH]c(=O)c21 | - | - | - | - | - | 59 | + | +
COC(=O)c1sc2cnccc2c1N | - | - | - | - | - | 109.8 | 90.8 | 84.9
CCN(CC)CCCNC(=O)c1cc2c(-c3ccc(Cl)cc3)nn(C)c2s1 | - | - | - | . | - | - | . | .
CCC1CC2(C)NC(=O)c3c(sc4c3CC(C)(C)OC4)N2C1=O (centres undefined) | . | . | - | - | . | 39 | 175 | 112
O=C1NC(=S)SC1=Cc1ccccn1 | . | . | . | . | . | - | . | .
COC(=O)c1cc2c(ccn2-c2ccc(F)cc2)n1CC(=O)N1CCN(C(=O)c2ccco2)CC1 | - | - | - | . | - | 29 | + | 197
CCn1c(=O)cc(SCC(=O)Nc2ccc(C)cn2)c2ccccc21 | - | - | - | - | - | - | . | .
O=C(Cc1cccc2ccccc12)Nc1ccc(O)cc1C(=O)O | - | - | - | - | - | 32 | - | -
COc1ccc(S(=O)(=O)N2CCN(C(=O)Nc3ccccc3OC)CC2)cc1 | - | - | - | - | - | - | . | .
O=C(NC1CCS(=O)(=O)C1)c1ccc(-c2ccc(Br)cc2)o1 (centres undefined) | - | - | - | - | - | 41.7 | - | 16.8
Cc1cc(OCC(=O)NCCN2CCOCC2)cc(C)c1Br | - | - | - | - | - | - | . | .
Cc1c(C)c2c(OCC(=O)NCc3ccco3)cc3c(c2oc1=O)CCC(C)(C)O3 | - | - | - | - | - | 34 | + | +
COc1ccc(C2NC(=O)c3ccccc3N2)c(OC)c1OC (centres undefined) | . | . | - | . | . | 77 | 75 | 65
CCCCNC(=O)C1(C)CCN1Cc1cc(C)ccc1C (centres undefined) | . | . | - | . | . | - | . | .
SMILES | Mtb UGM inh | Mtb bLac sens | GDH-TPI counter-1 | RecA intein inh | Rv3671c inh | Mtb FBA inh | Mtb FBA confirm | GDH-TPI counter-2
O=C(CSc1nc2ccccc2nc1SCC(=O)N1CCCCC1)N1CCCCC1 | - | - | - | - | - | - | . | .
CCOc1cc2c(C#N)c(N3CCNCC3)nc(N)c2c(N)n1 | - | - | - | - | - | 40 | 151 | 125
CCCCc1cc(=O)oc2cc(C)cc(OCC(=O)NC(Cc3ccc(Cl)cc3)C(=O)O)c12 (centres undefined) | - | - | - | - | - | 63 | 105 | 68
COc1ccccc1/C=C\C=N\NC(=O)c1ccco1 | - | - | - | - | - | - | . | .
CCOc1ccc(CCN2C(=S)N([C@@H](Cc3ccc(O)cc3)CN3CCC[C@@H]3CN3C(=S)NC[C@@H]3CC(C)C)C[C@@H]2Cc2ccc(O)cc2)cc1 | . | . | . | . | . | - | . | .
Cc1cccc(S(=O)(=O)c2c(N)n(/N=C/c3cccnc3)c3nc4ccccc4nc23)c1 | - | - | - | - | - | - | . | .
CN(C)c1ccc(CC(=O)N2CCCC(c3cc(C(=O)Nc4ccc(F)c(Cl)c4)no3)C2)cc1 (centres undefined) | . | . | - | . | . | - | . | .
Cc1cccc(S(=O)(=O)NC(=O)C2(C)CCN2C(=O)c2cccc(F)c2)c1 (centres undefined) | . | . | - | . | . | - | . | .
Clc1ccccc1C1=CC(c2ccco2)n2ncnc2N1 (centres undefined) | - | - | - | - | - | 35 | 156 | 126
S=c1[nH]c(-c2ccccc2)cn1/N=C/c1cccs1 | - | - | 40.0 | - | - | 30.8 | 151.7 | 126.3
CCN1CCN(C(=O)c2ccc3c(c2)N(Cc2ccc(C)cc2)CCS3)CC1 | - | - | - | - | - | - | . | .
O=C(O)/C=C\c1cn(-c2ccccc2)nc1-c1cc2ccccc2o1 | - | - | - | - | - | 76 | 124 | 101
O=C1NC(c2cccc(OCc3ccccc3)c2)Nc2ccccc21 (centres undefined) | . | . | - | . | . | 42 | 168 | 134
Cc1cccc(Oc2coc3cc(O)ccc3c2=O)c1 | - | - | - | - | - | 37 | 72 | 63
COc1ccc(S(=O)(=O)N2CCN(C(=O)c3cccs3)CC2)cc1 | - | - | - | - | - | 79 | + | 172
CS(=O)(=O)Nc1ccccc1C(=O)NCC1(N2CCCCC2)CCCCC1 | - | - | - | - | - | 45 | - | -
Cc1cc(=O)oc2cc(OCC(=O)OCC(=O)N3CCC(C)CC3)ccc12 | - | - | - | - | - | 42 | 182 | 131
CC(=O)NC(c1ccc(F)c(F)c1)c1nc(-c2ccc(C)c(C)c2)cs1 (centres undefined) | . | . | - | . | . | - | . | .
Cc1cc2c([nH]c3ccccc32)c(C)n1 | - | - | - | - | - | 96 | - | -
COC(=O)C1=CN(C2CC2)C=C(C(=O)OC)C1c1ccc(C(=O)OC)cc1 | - | - | - | - | - | 44 | - | -
O=C(NC1CCCCC1)c1cc(Cl)nc2ccccc12 | - | - | - | - | - | - | . | .
COc1ccc2c(c1)C1OCCC1C(c1ccco1)N2 (centres undefined) | - | - | 44 | - | - | 93 | 96 | 67
CCCN1C(=O)c2ccccc2NC1c1ccc(Br)cc1 (centres undefined) | - | - | - | - | - | 68 | 68 | 60
CCCCn1nc2cc(C(=O)NCCc3cccs3)ccc2c1OCC | - | - | - | - | - | 62 | 125 | 103
